Test [1] has as its target Tyrosine-protein kinase CSK (Homo sapiens) (UniProt P41240). Particulars: at 1 µM.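 Further: each value is an averaged inhibition reading.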
Test [2] concerns the target T1, Discoidin domain-containing receptor 2 (Homo sapiens) (UniProt Q16832).
T1 sequence (whole entry): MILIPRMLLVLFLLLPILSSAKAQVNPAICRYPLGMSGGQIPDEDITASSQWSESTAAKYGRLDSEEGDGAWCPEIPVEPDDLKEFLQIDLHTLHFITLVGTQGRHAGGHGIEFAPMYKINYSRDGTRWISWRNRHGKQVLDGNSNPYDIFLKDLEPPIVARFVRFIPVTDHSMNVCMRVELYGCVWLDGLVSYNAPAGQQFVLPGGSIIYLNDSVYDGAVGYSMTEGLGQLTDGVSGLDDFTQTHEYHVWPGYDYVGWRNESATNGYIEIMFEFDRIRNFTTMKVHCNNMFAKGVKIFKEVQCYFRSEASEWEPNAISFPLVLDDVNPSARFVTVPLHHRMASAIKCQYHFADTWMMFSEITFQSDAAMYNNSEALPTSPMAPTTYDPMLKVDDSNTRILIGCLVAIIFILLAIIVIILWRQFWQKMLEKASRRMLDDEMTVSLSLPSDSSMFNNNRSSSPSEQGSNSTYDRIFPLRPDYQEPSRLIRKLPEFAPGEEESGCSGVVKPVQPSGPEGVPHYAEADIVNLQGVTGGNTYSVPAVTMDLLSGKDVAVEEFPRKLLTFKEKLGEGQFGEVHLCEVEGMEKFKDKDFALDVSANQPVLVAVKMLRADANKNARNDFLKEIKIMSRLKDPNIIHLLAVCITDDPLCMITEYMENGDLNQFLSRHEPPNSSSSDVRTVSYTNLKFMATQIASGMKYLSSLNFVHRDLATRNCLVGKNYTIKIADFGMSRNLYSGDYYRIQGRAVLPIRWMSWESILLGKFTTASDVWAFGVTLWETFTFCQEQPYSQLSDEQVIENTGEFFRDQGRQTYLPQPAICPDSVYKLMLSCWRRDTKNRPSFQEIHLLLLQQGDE
Particulars: at 0.1 µM.

The target in test [3] is T1, Discoidin domain-containing receptor 2 (Homo sapiens). Particulars: at 1 µM.
Test [4] concerns the target Epidermal growth factor receptor (Homo sapiens) (UniProt P00533). Particulars: at 0.1 µM.
Test [5] has the same target. Particulars: at 1 µM.
For test [6], the system named is Epidermal growth factor receptor (Homo sapiens), P00533 [L858R]. Particulars: at 0.1 µM.
For test [7] the test system is unchanged. Particulars: at 1 µM.
Test [8] has as its system Epidermal growth factor receptor (Homo sapiens), P00533 [L861Q]. Particulars: at 0.1 µM.
Test [9] has the same test system. Particulars: at 1 µM.
The test system of test [10] is Epidermal growth factor receptor (Homo sapiens), P00533 [T790M]. Particulars: at 0.1 µM.
For test [11] the test system is unchanged. Particulars: at 1 µM.
Test [12] concerns Epidermal growth factor receptor (Homo sapiens), P00533 [L858R,T790M]. Particulars: at 0.1 µM.
Test [13] shares this test system. Particulars: at 1 µM.
Test [14] has as its target Ephrin type-A receptor 2 (Homo sapiens) (UniProt P29317). Particulars: at 0.1 µM.
The target is the same in test [15]. Particulars: at 1 µM.
The target of test [16] is T2, Ephrin type-A receptor 3 (Homo sapiens) (UniProt P29320).
T2 sequence (whole entry): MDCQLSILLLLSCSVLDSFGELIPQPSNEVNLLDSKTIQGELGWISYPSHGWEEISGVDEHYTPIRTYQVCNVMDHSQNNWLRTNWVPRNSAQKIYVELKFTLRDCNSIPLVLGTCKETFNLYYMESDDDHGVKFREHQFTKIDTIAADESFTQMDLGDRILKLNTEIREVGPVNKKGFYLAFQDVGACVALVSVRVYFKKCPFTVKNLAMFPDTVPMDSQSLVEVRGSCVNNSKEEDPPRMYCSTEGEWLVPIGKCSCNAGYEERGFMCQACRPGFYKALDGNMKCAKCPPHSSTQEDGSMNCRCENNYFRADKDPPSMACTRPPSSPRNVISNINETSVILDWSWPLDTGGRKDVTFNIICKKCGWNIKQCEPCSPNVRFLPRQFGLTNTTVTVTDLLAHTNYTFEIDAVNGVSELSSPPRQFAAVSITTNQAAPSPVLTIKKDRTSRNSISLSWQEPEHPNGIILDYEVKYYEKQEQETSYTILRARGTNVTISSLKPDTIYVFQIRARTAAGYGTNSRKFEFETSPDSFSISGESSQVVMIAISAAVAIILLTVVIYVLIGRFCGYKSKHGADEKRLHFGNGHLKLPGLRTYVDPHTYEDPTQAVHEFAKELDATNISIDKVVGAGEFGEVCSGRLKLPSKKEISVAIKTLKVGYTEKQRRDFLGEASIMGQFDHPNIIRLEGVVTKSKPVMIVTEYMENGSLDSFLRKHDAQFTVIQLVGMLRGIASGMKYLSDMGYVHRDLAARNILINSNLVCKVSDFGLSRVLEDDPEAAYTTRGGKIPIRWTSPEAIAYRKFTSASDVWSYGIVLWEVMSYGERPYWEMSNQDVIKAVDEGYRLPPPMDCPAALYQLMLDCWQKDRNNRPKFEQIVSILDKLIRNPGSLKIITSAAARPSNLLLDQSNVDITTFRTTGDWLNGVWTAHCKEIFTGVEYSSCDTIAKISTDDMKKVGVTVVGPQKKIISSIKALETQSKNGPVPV
Particulars: at 0.1 µM.

For test [17], the target named is T2, Ephrin type-A receptor 3 (Homo sapiens). Particulars: at 1 µM.
Test [18] has as its target Ephrin type-A receptor 4 (Homo sapiens) (UniProt P54764). Particulars: at 0.1 µM.
Test [19] has the same target. Particulars: at 1 µM.
Test [20] deals with T3, Ephrin type-B receptor 2 (Homo sapiens) (UniProt P29323).
T3 sequence (whole entry): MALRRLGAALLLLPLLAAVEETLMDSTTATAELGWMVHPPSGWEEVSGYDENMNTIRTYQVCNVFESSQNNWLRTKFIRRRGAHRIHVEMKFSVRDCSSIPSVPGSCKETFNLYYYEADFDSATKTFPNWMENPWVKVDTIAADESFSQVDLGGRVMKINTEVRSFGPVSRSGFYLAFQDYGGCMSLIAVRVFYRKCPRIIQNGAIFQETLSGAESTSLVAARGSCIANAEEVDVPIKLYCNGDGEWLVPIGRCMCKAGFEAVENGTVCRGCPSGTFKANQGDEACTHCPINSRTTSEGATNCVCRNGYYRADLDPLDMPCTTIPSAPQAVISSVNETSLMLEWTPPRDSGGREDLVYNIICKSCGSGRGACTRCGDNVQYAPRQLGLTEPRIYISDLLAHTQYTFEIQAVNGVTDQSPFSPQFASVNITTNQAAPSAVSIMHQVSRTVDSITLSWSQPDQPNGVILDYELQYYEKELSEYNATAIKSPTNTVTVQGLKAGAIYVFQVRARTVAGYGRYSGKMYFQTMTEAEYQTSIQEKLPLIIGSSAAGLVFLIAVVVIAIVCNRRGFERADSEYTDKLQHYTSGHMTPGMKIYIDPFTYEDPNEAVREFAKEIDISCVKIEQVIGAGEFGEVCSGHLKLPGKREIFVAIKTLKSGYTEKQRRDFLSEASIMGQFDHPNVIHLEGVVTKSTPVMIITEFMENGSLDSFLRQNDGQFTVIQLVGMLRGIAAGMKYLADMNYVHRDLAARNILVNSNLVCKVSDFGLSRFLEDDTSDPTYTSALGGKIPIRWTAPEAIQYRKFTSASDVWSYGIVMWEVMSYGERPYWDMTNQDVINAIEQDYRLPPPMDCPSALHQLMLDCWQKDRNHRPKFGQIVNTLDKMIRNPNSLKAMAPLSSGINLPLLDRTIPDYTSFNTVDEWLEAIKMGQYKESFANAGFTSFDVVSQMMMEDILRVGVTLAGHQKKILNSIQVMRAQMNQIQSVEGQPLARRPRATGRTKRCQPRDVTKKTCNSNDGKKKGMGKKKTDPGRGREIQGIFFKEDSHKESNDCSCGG
Particulars: at 0.1 µM.

Chain of Ephrin type-A receptor 2 (Homo sapiens) (P29317 whole entry): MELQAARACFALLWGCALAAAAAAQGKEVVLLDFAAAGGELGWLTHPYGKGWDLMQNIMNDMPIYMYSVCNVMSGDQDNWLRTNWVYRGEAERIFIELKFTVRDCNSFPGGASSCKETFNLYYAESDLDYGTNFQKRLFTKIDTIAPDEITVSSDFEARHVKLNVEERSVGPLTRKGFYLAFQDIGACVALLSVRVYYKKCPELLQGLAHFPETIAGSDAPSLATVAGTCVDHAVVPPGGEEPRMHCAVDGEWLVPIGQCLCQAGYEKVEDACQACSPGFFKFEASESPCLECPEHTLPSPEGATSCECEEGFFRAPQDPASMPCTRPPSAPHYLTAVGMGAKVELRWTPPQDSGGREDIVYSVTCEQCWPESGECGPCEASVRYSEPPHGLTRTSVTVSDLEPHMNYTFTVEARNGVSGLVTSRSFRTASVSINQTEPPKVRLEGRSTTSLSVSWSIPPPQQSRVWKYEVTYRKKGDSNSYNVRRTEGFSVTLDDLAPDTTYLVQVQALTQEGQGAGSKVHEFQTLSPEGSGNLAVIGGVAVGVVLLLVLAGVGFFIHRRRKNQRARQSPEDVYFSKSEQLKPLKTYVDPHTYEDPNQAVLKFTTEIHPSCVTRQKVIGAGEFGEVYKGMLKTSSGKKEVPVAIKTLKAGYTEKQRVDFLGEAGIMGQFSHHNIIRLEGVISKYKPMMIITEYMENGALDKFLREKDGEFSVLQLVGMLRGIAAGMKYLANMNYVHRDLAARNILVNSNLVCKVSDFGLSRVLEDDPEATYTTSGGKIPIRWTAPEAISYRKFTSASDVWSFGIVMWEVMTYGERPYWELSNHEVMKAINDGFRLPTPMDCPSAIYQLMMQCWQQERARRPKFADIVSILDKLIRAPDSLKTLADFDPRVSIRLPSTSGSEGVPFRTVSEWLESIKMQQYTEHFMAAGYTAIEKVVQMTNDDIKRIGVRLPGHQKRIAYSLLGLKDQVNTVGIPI
Chain of Epidermal growth factor receptor (Homo sapiens), P00533 [T790M] (P00533 whole entry T790M): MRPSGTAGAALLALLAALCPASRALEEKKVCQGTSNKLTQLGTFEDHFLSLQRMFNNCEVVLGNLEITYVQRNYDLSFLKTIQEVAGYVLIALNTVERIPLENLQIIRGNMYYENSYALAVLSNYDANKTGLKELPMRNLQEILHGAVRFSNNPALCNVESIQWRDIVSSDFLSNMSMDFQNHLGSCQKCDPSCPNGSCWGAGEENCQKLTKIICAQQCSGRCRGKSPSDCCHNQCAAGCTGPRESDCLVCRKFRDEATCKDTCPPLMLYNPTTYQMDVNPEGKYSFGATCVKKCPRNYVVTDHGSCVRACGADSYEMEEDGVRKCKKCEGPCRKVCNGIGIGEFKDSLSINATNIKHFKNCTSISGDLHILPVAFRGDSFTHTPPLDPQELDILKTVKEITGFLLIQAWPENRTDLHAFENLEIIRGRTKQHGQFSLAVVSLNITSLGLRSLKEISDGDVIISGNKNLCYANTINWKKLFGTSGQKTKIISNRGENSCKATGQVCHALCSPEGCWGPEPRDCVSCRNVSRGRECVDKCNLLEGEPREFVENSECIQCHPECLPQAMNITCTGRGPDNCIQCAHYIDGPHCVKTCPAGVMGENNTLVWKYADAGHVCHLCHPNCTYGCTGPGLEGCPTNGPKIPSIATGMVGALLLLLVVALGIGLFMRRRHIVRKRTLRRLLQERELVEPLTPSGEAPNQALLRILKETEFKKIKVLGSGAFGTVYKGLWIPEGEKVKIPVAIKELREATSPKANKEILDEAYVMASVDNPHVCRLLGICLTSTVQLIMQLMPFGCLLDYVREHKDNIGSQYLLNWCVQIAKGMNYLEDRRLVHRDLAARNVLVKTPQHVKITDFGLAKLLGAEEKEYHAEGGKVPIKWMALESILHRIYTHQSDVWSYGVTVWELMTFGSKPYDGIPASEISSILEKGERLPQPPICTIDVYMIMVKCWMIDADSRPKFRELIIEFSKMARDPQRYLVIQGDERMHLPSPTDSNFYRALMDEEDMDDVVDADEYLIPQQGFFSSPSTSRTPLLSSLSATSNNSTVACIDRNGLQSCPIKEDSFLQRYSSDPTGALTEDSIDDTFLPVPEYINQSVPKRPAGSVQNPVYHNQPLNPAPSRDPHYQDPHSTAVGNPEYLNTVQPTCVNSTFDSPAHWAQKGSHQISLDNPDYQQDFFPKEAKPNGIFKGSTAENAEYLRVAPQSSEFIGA
Chain of Epidermal growth factor receptor (Homo sapiens) (P00533 whole entry): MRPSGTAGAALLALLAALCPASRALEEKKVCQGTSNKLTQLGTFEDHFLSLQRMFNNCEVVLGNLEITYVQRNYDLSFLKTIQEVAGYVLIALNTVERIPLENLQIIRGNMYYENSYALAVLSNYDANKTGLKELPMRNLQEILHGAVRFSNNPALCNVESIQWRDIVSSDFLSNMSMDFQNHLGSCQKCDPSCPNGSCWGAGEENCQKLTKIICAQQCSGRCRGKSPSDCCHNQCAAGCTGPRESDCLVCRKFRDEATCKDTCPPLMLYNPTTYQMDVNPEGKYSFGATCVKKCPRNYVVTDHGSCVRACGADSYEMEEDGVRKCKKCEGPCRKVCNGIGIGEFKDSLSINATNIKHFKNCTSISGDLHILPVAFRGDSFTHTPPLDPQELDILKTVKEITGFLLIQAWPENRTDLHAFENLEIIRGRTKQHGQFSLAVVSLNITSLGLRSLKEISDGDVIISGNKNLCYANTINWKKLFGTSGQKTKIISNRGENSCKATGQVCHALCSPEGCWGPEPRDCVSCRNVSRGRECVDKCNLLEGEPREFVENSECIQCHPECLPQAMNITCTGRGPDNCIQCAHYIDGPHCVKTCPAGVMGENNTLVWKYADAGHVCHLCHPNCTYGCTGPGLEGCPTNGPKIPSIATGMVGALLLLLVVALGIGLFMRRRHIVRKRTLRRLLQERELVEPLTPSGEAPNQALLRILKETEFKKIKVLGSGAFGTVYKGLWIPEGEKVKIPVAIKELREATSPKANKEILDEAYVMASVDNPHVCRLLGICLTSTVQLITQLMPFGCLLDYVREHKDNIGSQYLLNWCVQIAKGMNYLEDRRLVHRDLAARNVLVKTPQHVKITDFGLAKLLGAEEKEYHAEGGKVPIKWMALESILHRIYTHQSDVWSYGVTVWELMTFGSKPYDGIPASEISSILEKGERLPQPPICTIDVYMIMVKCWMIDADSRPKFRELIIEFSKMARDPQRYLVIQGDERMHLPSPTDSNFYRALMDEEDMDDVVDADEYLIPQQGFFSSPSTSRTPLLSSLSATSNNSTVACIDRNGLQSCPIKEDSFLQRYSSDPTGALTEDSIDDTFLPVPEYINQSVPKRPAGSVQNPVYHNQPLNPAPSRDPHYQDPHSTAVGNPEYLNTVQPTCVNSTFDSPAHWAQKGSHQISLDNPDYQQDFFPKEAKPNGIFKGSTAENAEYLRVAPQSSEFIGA
Chain of Ephrin type-A receptor 4 (Homo sapiens) (P54764 whole entry): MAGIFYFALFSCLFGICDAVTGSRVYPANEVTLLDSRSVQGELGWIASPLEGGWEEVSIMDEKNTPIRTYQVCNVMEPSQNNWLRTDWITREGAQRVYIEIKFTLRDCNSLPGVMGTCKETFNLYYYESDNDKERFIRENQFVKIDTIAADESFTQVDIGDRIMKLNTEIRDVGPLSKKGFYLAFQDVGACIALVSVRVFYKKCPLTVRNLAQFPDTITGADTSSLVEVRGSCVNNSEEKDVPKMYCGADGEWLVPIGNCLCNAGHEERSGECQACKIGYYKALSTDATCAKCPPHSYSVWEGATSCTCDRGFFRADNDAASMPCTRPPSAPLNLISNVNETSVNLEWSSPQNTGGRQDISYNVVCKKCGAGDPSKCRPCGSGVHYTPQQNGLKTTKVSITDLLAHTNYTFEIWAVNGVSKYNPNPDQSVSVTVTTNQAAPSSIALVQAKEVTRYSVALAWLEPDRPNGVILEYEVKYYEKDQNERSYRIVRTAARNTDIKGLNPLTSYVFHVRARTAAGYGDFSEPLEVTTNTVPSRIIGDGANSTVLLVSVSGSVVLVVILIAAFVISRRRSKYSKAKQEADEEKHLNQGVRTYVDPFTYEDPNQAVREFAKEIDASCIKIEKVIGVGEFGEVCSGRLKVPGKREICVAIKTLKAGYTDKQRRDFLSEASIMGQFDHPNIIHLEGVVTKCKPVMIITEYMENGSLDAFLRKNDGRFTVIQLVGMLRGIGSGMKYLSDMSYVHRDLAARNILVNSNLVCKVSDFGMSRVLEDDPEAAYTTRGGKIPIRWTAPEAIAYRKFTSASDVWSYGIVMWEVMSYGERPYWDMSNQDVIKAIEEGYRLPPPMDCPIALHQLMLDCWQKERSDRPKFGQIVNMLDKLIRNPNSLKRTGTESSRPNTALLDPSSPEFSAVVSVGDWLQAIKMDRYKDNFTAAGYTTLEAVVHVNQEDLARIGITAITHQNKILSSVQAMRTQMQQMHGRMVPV
Chain of Tyrosine-protein kinase CSK (Homo sapiens) (P41240 2-450 limits assumed): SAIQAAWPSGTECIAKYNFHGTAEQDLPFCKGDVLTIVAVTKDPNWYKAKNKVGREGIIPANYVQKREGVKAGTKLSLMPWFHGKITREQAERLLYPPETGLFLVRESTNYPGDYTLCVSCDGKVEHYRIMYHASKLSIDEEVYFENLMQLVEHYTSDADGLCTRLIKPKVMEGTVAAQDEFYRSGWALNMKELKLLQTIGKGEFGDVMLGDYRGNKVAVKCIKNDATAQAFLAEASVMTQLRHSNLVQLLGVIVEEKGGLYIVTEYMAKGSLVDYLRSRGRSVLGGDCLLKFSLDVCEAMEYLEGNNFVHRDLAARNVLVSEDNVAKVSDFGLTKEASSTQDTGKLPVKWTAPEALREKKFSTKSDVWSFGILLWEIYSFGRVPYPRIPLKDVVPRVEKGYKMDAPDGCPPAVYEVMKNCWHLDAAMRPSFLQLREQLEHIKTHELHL

With `CCn1c(-c2nonc2N)nc2c(N3CCCC3)nccc21`, the inhibition in test [1] is -3.39%; in test [2], 0.93%; in test [3], 1.39%; in test [4], 9.47%; in [5] it was 13%; in [6], -0.34%. Moreover, the inhibition in test [7] was -1.9%; in [8], 0.82%; in test [9], 2.63%; in test [10], -1.01%; in [11] it was -1.06%; in [12], 0.11%. The inhibition is 0.62% in [13]; -5.01% in test [14]; -4.35% in test [15]; -5.79% in test [16]; -2.29% in [17]; -6.53% in test [18]. Besides, the inhibition was -8.11% in test [19] and -2.18% in test [20].

Consider `CS(=O)(=O)CCNCc1ccc(-c2ccc3ncnc(Nc4ccc(OCc5cccc(F)c5)c(C(F)(F)F)c4)c3c2)o1`, for which the inhibition in [1] worked out at 2.03%; in test [2], 1.18%; in test [3] it was 0.88%; in test [4], 12.8%; in test [5], 65.9%; in [6] it was 6.6%. In addition, the inhibition was 46.2% in test [7]; 20.6% in test [8]; 40.8% in test [9]; 2.44% in [10]; 3.43% in [11]; -0.63% in [12]. Moreover, the inhibition in [13] was -1.62%; in [14], 0.17%; in test [15] it was 1.21%; in [16] it was 3.24%; in test [17], 1.95%; in test [18] it was 8.08%. In addition, the inhibition in test [19] worked out at 6.97%; in test [20] it was 4.21%.

In the case of `CCN1CCC(CC(=O)Nc2n[nH]c3nc(-c4cccs4)c(Br)cc23)CC1`, the inhibition was -4.84% in [1]; -0.58% in test [2]; 0.03% in test [3]; 1.1% in [4]; 3.65% in test [5]; 0.06% in test [6]. The inhibition in [7] was 3.28%; in [8], -0.27%; in test [9] it was 1.14%; in test [10], -1.65%; in test [11], -1.12%; in test [12], 0.09%. Also, the inhibition in [13] was -0.41%; in [14], -3.7%; in test [15], -1.54%; in test [16], -7.71%; in test [17] it was -2.29%; in test [18], -7.32%. Moreover, the results for the inhibition in test [19] and in [20] were -3.58% and -2.13%, respectively.

With `CCn1c(-c2nonc2N)nc2ccncc21`, the inhibition in test [1] is -5.08%; in test [2], 0.25%; in test [3], 0.08%; in test [4], 0.86%; in test [5], 2.64%; in test [6] it was -3.87%. Also, the inhibition in test [7] was -4.06%; in test [8], 0.79%; in test [9], -0.98%; in test [10], -0.65%; in test [11], 0.29%; in test [12], -1.07%. Besides, the inhibition was -0.45% in test [13]; 1.93% in [14]; 1.77% in [15]; 0.73% in [16]; -0.12% in test [17]; 5.04% in test [18]. Besides, the inhibition in test [19] was -7.03%; in test [20], -0.84%.

In the case of `COc1cc2ncn(-c3cc(O[C@H](C)c4ccccc4Cl)c(C(N)=O)s3)c2cc1OC`, the inhibition in [1] amounted to 10.1%; in test [2], 8.95%; in test [3] it was 12%; in test [4], 3.12%; in test [5], 3.34%; in [6], 3.8%. Also, the inhibition came out at 14.9% in test [7]; 2.61% in test [8]; 5.37% in test [9]; 1.29% in [10]; 6.04% in [11]; 3.14% in test [12]. In addition, the inhibition in [13] amounted to 6.52%; in [14], 5.44%; in test [15], 6.5%; in test [16], 3.58%; in [17], 14.3%; in test [18] it was 18.9%. Further, the inhibition in test [19] is 26.8%; in [20], 16.6%.

Regarding `COc1ccc(-c2ccncc2)cc1C(N)=O`, the inhibition in [1] came out at 2.12%; in test [2] it was 2.19%; in [3], 2.53%; in test [4], 4.47%; in test [5] it was 4.86%; in [6] it was 5.16%. The inhibition in [7] was 4.73%; in test [8] it was 4.48%; in [9] it was 6.9%; in test [10], 0.43%; in [11], 2.61%; in test [12], 3.26%. The inhibition in [13] came out at 3.22%; in test [14] it was 0.83%; in test [15], 0.98%; in test [16] it was 2.75%; in test [17], 4.65%; in test [18], 6.67%. Also, the inhibition in test [19] amounted to 8.05%; in [20] it was 5.39%.

The record behind these values is ChEMBL document CHEMBL1961873, “Compounds: GSK PKIS; Assays: Nanosyn kinase panel” (2012).
